# Unmarked numbers belong to inactive results. Inconclusive results are not listed. Entries that show only a call come without a potency. Active and inactive are the calls of the source. Calls follow the shape of the dose curve; as a rule, active = well fitted curve in the direction sought with a large enough effect; inconclusive = small, poorly fitted or top-dose-only effect, or another doubt; inactive = no such curve, though single readings can be large; an effect the other way counts as inactive or inconclusive.
# Experiments:
# [1] = molecular target: Cytochrome P450 3A4 (Homo sapiens) (UniProt P08684); assay: qHTS Assay for Inhibitors and Substrates of Cytochrome P450 3A4 (AID 884); settings: recombinant CYP3A4, Luciferin-PPXE luminescence; series mostly up to 57.1 µM; also: nearly all actives have a fitted effect of over 50% in size
# Sequence of Cytochrome P450 3A4 (Homo sapiens) (P08684 whole entry, looked up): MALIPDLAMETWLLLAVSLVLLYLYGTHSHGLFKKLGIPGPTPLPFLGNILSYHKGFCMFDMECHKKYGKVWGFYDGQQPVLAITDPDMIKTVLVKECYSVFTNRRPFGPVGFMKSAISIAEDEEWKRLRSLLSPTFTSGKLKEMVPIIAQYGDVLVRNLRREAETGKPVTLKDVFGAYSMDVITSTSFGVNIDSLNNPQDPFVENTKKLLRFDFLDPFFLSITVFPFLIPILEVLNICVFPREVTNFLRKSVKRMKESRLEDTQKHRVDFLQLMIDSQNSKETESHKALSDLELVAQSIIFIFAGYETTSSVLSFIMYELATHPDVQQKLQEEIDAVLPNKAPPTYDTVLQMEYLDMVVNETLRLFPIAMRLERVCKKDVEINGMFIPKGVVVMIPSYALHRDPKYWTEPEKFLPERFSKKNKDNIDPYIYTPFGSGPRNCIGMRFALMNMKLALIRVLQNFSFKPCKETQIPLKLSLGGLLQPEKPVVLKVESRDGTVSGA
# Outline: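 Luminescent readout of luciferin produced by CYP3A4 (20 nM) dealkylation of Luciferin-PPXE, 25 uM (its KM). NADPH-driven reaction ran 60 min at RT after 10 min compound preincubation; data scaled to 57 uM ketoconazole as 100% inhibition.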
# [2] = Confirmation and Secondary Assay for Modulators of Hemoglobin Beta Chain Splicing at IVS2 654 locus (AID 910); settings: HeLa EGFP-654 splicing reporter, GFP fluorescence, 48 h; series mostly up to 46.1 µM;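 also: HeLa cells stably carrying EGFP split by mutant beta-globin IVS2-654 intron; per-well total GFP intensity by laser scanning cytometry after 2-day treatment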
# Outline: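 Readout: per-well total peak green fluorescence (488 nm ex, 500–520 nm em) from objects 5–250 µm, reflecting correct splicing of an EGFP-654 reporter. Compounds were applied for 2 days at 37 °C to overnight-plated HeLa EGFP-654 cells; controls were DMSO and 500 nM IVS2-654 PNA.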
# [3] = Confirmation and Secondary Assay for Modulators of Hemoglobin Beta Chain Splicing at IVS2 705 locus (AID 930); settings: HeLa EGFP-705 splicing reporter, GFP fluorescence, 48 h; series mostly up to 46.1 µM;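 also: HeLa cells stably expressing the EGFP-705 splicing reporter; GFP fluorescence per well restored by corrected splicing of the IVS2-705 intron in EGFP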
# Outline: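 Splice-correction reporter: EGFP cDNA split by beta-globin intron 2 bearing the 705 mutation, stably in HeLa. Compound incubation 2 days, 37C; fluorescent objects 5-250 µm summed per well.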
# [4] = molecular target: Cytochrome P450 3A4 (Homo sapiens) (UniProt P08684); assay: qHTS Assay for Activators of Cytochrome P450 3A4 (AID 885); settings: recombinant CYP3A4, Luciferin-PPXE luminescence, 60 min; series mostly up to 57.1 µM; also: nearly all actives have a fitted effect of over 65% in size
# Outline: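 Human CYP3A4 dealkylates Luciferin-PPXE to luciferin, which luciferase detection converts to light. Substrate was at its KM (25uM), buffer 200mM KPO4, reaction 60 min at RT.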
# [5] = molecular target: Cytochrome P450 2D6 (Homo sapiens) (UniProt P10635); assay: qHTS Assay for Inhibitors and Substrates of Cytochrome P450 2D6 (AID 891); settings: recombinant CYP2D6, luciferin-ME EGE luminescence; series mostly up to 11.4 µM;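 also: luciferin methyl ether substrate demethylated by CYP2D6 with NADPH regeneration; nearly all actives have a fitted effect of over 60% in size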
# Sequence of Cytochrome P450 2D6 (Homo sapiens) (P10635 whole entry, looked up): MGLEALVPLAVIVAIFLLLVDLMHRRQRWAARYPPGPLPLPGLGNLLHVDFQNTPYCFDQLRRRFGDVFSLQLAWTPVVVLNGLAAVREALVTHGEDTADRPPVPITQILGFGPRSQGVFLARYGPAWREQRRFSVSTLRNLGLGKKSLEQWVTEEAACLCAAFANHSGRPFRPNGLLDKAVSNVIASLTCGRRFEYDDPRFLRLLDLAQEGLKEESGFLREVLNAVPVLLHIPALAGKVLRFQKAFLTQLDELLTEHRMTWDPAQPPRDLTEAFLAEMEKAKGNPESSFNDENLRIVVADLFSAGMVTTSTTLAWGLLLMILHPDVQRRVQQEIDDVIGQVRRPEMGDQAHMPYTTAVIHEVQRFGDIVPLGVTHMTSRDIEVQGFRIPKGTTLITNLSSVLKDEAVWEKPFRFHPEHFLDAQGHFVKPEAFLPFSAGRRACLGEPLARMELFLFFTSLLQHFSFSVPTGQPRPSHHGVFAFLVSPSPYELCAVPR
# Outline: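 Luminescent read-out of luciferin formed by 5 nM human CYP2D6 demethylating 30 uM Luciferin-ME EGE (Km level) over 60 min at room temperature after NADPH regeneration addition. Data normalized to full inhibition by 1.43 uM quinidine.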
# [6] = molecular target: Cytochrome P450 2C19 (Homo sapiens) (UniProt P33261); assay: qHTS Assay for Inhibitors and Substrates of Cytochrome P450 2C19 (AID 899); settings: recombinant CYP2C19, luciferin-H EGE luminescence; series mostly up to 11.4 µM; also: nearly all actives have a fitted effect of over 60% in size; also: potency is read from the fitted curve at half-maximal effect
# Sequence of Cytochrome P450 2C19 (Homo sapiens) (P33261 whole entry, looked up): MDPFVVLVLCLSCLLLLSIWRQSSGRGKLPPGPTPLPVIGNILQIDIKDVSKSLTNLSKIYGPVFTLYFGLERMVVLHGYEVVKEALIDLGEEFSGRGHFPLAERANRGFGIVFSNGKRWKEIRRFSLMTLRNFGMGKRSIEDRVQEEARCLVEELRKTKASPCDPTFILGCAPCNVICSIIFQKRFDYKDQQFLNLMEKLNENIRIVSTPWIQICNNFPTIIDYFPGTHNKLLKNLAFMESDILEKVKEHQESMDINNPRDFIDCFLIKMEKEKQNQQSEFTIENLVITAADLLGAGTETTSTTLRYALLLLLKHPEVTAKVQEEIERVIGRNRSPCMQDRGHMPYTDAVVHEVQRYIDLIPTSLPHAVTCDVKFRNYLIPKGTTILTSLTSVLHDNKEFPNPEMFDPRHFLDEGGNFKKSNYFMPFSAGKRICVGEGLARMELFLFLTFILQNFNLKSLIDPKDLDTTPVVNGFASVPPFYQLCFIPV
# Outline: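 Reactions contain 5nM enzyme, 10uM Luciferin-H EGE (KM) and 50mM KPO4; compound preincubates 10 min at 37C, NADPH regeneration starts turnover for 60 min. Luminescence after detection reagent gives activity.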
compound,measurement,setting,value
NC(C(=O)O)C(O)C(=O)O (configuration not stated),Potency,[1],inactive
same,outcome,[2],inactive
same,outcome,[3],inactive
FC(F)(F)c1ccc(C2[C@H]3CN(Cc4ccc(-c5ccccc5)cc4)[C@H](c4ccccc4)C34CC2(c2cccnc2)C4)cc1 (some centres not stated),Potency,[4],inactive
C[C@]12CCC3c4ccc(O)cc4CCC3C1CCC2OC(=O)CCC1CCCC1 (some centres not stated),Potency,[1],inactive
same,outcome,[2],inactive
Cn1c(N)c(C(=O)COC(=O)c2cc(C(F)(F)F)nc3ccccc23)c(=O)n(Cc2ccccc2)c1=O,Potency,[4],inactive
CO[C@H]1COC(=O)[C@H](C)COC(=O)C/C=C\[C@@H](C)[C@H](OC)COC(=O)C/C=C\[C@@H]1C,"activity change, positive = activation",[4],-51.9% [at 11.4 µM]
C=CCCCCCCCCCCCC(O)CC(O)COC(C)=O (configuration not stated) (tested in a mixture with another compound),Potency,[1],inactive
same,outcome,[2],inactive
same,outcome,[3],inactive
c1ccc(C2[C@H]3CN(CC4CCCCC4)[C@H](c4ccccc4)C34CC2(c2ccccc2)C4)cc1 (some centres not stated),Potency,[4],inactive
NC(=O)c1cc[n+](CC2=C(C(=O)O)N3C(=O)C(NC(=O)C(c4ccccc4)S(=O)(=O)[O-])C3SC2)cc1 (configuration not stated),Potency,[1],inactive
same,outcome,[2],inactive
COC(=O)NC(/C(C(=O)OC)=C(\C)NCc1ccccc1)c1cccs1 (configuration not stated),"activity change, positive = activation",[4],-35.9% [at 11.4 µM]
CCOC(=O)OCC1OC(c2ccccc2)C=CC1OC(=O)OCC (configuration not stated),"activity change, negative = inhibition",[1],-18.7% [at 11.4 µM]
same,Potency,[5],inactive
same,Potency,[6],3.98 µM (active)
N#Cc1ccc(C23CC4(C2)[C@H](CN(CC2CCCCC2)[C@@H]4c2ccccc2)C3c2ccc(C(F)(F)F)cc2)cc1 (some centres not stated),Potency,[4],inactive
CCOC(=O)OCC1OC(c2ccc(C(C)=O)cc2)C=CC1Oc1ccc(-c2ccccc2)cc1 (configuration not stated),"activity change, negative = inhibition",[1],-27.8% [at 11.4 µM]
same,Potency,[5],inactive
same,Potency,[6],inactive

# From PubChem BioAssay (NCATS)
